# Sampled rows, rich in hits. Any-hit rate of the full collection: about 7.3%.
# ELG1 genotox: inducers of genotoxicity in HEK293T ELG1-luciferase cells; actives 1.3% (n = 330,000); AID 504466; HEK293T ELG1-luciferase reporter, luminescence, 16 h; Potency, µM (titrated, usually from 46 µM), inactives show at the highest dose activity change, positive = activation, usual class: activators; further: % of control where 0% means no effect; nearly all actives have a fitted effect of over 60% in size
#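 Genotoxic stress is detected as increased luminescence from luciferase-tagged ELG1 in HEK293T cells, measured with ONE-Glo after a 16 hr treatment at 37 °C.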
# FLuc counter: counter-screen for miR-21 project: firefly luciferase inhibitors or activators; actives 6.9% (n = 360,000); Potency, µM (titrated, usually from 57.5 µM), for inactives: top-dose activity change, negative = inhibition, most hits filed as inhibitors; AID 588342; purified FLuc, Km substrates, luminescence inhibition; P08659;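 further: plate controls were vehicle for no effect and reference inhibitor for full effect; nearly all actives have a fitted effect of over 55% in size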
# Target sequence (P08659 whole entry, looked up): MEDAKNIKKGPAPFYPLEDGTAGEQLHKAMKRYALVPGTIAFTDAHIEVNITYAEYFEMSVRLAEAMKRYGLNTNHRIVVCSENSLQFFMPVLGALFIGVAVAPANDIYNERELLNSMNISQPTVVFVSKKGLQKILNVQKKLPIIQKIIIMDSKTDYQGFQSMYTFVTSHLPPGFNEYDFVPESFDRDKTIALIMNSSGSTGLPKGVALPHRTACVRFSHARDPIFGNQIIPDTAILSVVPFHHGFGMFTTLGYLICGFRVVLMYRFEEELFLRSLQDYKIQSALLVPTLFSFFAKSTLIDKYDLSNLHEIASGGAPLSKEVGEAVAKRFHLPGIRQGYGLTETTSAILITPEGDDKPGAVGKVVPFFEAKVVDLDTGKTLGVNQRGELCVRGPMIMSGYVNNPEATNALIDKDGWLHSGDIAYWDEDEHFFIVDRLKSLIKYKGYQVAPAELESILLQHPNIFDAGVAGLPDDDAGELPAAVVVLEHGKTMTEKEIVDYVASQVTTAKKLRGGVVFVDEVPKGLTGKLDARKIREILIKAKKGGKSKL
#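 Biochemical qHTS of compounds, final roughly 60 µM downward over six points, against 10 nM purified firefly luciferase using Km concentrations of substrates (10 uM D-luciferin, 10 uM ATP) in Tris acetate pH 7.5 buffer; luminescence output.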
# SMN2 splice up: SMN2 splice variant enhancement | HEK293 SMN2-luciferase splicing reporter, luminescence, 30-36 h | Potency, µM (doses to about 46.1 µM), for the others: at the top dose activity change, positive = activation, actives largely listed as activators | actives 2.8% (n = 210,000) | AID 1458; further: % of control where 0% means no effect; nearly all actives have a fitted effect of over 55% in size
#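 qHTS luciferase splicing reporter: luminescence rises when SMN2 exon 7 is included in transfected HEK293 cells. Compound exposure lasted 30-36 h at 37C, with 4.5 mM final sodium butyrate as control, followed by a ONE-Glo read.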
# NPC1 prom act: activators of NPC1 promoter; Huh7 NPC1 promoter luciferase reporter, 24 h; Potency, µM (highest dose often 9.22 µM), without a hit: at the highest dose activation, actives largely listed as activators; actives 2.4% (n = 320,000); AID 485313; further: % of control where 0% means no effect; nearly all actives have a fitted effect of over 60% in size
#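 Luminescence read-out of NPC1 promoter-driven luciferase in stably transfected Huh7 cells; compounds delivered in DMSO and left 24 h at 37C, 5% CO2, qHTS titration format.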
# Rab9 prom act: activates the Rab9 promoter; actives 2.8% (n = 320,000); Huh7 Rab9 promoter-luciferase reporter, luminescence, 24 h; Potency, µM (doses to about 9.22 µM), for inactives: at the highest dose activation, negative = inhibition, hits mostly activators; further: % of control where 0% means no effect; nearly all actives have a fitted effect of over 60% in size
#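 Cell-based reporter: Huh7 stable for Rab9 promoter-driven luciferase, plated in reduced-serum medium with 10% FBS at 1500 cells/well, compound-treated 24 h at 37 °C, luminescence read after 10 min reagent.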
# Luc counter: blocks Kinase-Glo luciferase, a counter-screen artifact; Q27757; actives 0.28% (n = 200,000); Potency, µM (titrated, usually from 38.3 µM), without a hit: top-dose activity change, negative = inhibition, actives largely listed as inhibitors; AID 1379; Kinase-Glo luciferase, ATP luminescence, 8 min; further: on the % scale 0 is the no-effect control and ±100 the full control effect; nearly all actives have a fitted effect of over 60% in size
#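 Luminescence was the read-out, taken after 8-minute incubation at ambient temperature. Luciferase turned over luciferin with 10 uM ATP in imidazole pH 7.2 buffer containing KCl, MgCl2, Tween 20 and BSA.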
# Starred values were filed as active, the others as inactive; ? = inconclusive; . = no result shown; [ ] = another dose, or the depositor's remark. The call rests on the fitted dose curve; in most records, active means well fitted curve in the direction sought with a large enough effect; inconclusive means small, poorly fitted or top-dose-only effect, or another doubt; inactive means no such curve, though single readings can be large; an effect the other way counts as inactive or inconclusive. Potency means the concentration at half of the fitted maximal effect.
SMILES,ELG1 genotox,FLuc counter,SMN2 splice up,NPC1 prom act,Rab9 prom act,Luc counter
COc1ccc(OCCCn2c(=O)oc3ccc(C)cc32)cc1,.,-10%,?,.,.,.
Fc1ccc(-c2nnc(NC3=NCCCCC3)o2)cc1,?,0.6µM*,-21%,?,0.089µM*,11µM*
CCC(C)NC(=O)c1ccc2c(c1)N=C(C)c1cc(C)ccc1S2 (stereo not drawn),.,-19%,7%,.,.,.
COC(=O)C(C(=O)OC)[C@@H](NC(=O)OCc1ccccc1)c1ccccc1,.,.,8%,.,.,-6%
Cc1ccn2c(=O)nc(SCC(=O)NCc3ccccc3)nc2c1,0%,-3%,.,1%,-4%,.
Cc1cc(C)c(OCC(=O)Nc2ccc3c(c2)OCO3)cc1C,?,-16%,.,21%,28%,5%
O=C(/C=C/c1ccc(Cl)cc1)Nc1ccc(N2CCCCC2)cc1,1%,-3%,-10%,3%,-13%,2%
Cc1cccc([C@H]2[C@@H]3C=CC(C)C[C@@H]3C(=O)N2Cc2ccccc2)c1 (stereo partly drawn),.,.,.,.,.,2%[39.9 µM]
CCN1CCN(c2cc(C)c3cc(NC(=O)c4ccncc4)ccc3n2)CC1,-7%,-2%,-12%,0%,1%,0%
CC(=O)Nc1ccc(NC(=O)CSC2=NCCS2)cc1,1%,0%,-10%,2%,-8%,-1%
COc1ccc(/C=N/Nc2nnc(-c3ncc[nH]3)c3ccccc23)cc1,16%,0.34µM*,14%,2.8µM*,?,-26%
Cc1ccc(C)o1,.,.,2%,.,.,.
OC(COc1ccc2cc(Br)ccc2c1)CN1CCCC1 (stereo not drawn),?,12µM*,6%,10%,14%,-2%
CCC(C(=O)Nc1ccc(C(C)=O)cc1)n1c(C)c2cnn(-c3ccccc3)c(=O)c2c1C (stereo not drawn),.,-3%,15%,.,.,.
COc1ccc2oc(C(=O)Nc3nc4ccc(S(C)(=O)=O)cc4s3)c(C)c2c1,-8%,?,.,1%,-2%,.
O=C(COC(=O)c1n[nH]c2ccccc12)c1cc(F)ccc1F,-1%,?,-20%,-1%,2%,-4%
Cn1c(CN2CCOCC2)nnc1SCC(=O)Nc1ccc2c(c1)OCCO2,7%,1%,8.9µM*,16%,-3%,0%
COC(=O)c1ccc(NC(=O)CN(c2ccc(OC)cc2)S(C)(=O)=O)cc1,?,15µM*,?,?,2.5µM*,5%
C=CCNC(=O)COc1ccccc1C#N,2%,-2%,30%,-3%,7%,-4%
CCOc1ccc(/C=C2\SC(=S)N(CCC(=O)N(CCO)c3ccccc3)C2=O)cc1,-6%,9.5µM*,.,0%,-10%,.
O=C(Nc1sc2c(c1C(=O)O)CCCC2)c1cccc(Cl)c1,-2%,24µM*,.,?,?,.
CCCCC(=O)Nc1nnc(SCc2cc(=O)n3cc(C)ccc3n2)s1,.,4%,.,.,.,.
CCOC(=O)C1CCCN(C2=NC(=O)/C(=C/c3ccc(N(C)C)cc3)S2)C1 (stereo not drawn),6%,12µM*,.,26%,5%,.
COc1ccccc1CNC(=O)Cn1c(-c2cccs2)cc2cc(F)ccc21,.,2%,.,.,.,.
CCOc1ccc(C(=O)Nc2ccc3c(c2)OCCO3)cc1Br,.,1.3µM*,16µM*,.,.,.
SMILES,ELG1 genotox,FLuc counter,SMN2 splice up,NPC1 prom act,Rab9 prom act,Luc counter
CSc1nnc2c3ccccc3n(Cc3ccccc3)c2n1,1%,2%,-7%,1%,-6%,-3%
COc1ccc(-c2nn(-c3ccccc3)cc2C2NC(=O)NC(C)=C2C(=O)OC(C)C)cc1Cl (stereo not drawn),.,-5%,-3%,.,.,.
CC(NC(N)=O)C(=O)OCC(=O)c1ccc(-c2ccccc2)cc1 (stereo not drawn),7%,12µM*,26%,10%,18%,-6%
NC(=S)N/N=C/c1cn(-c2ccccc2)nc1-c1cccnc1,7%,6µM*,.,15%,12%,.
CCOC(=O)c1[nH]c2c(c1Cc1ccccc1)C(=O)CC(c1ccc(Cl)cc1)C2 (stereo not drawn),.,-8%,-7%,.,.,.
Cc1ccc(C(=O)Nc2ccc(Cl)cc2C(F)(F)F)c(Cl)c1,27%,11µM*,?,26%,?,1%
CCCc1nnc(NC(=O)CC(=O)Nc2ccccc2C(=O)O)s1,1%,19µM*,-11%,24%,-1%,-6%
NC(=O)c1ccccc1OCc1cccc2ccccc12,-4%,-19%,.,3%,5%,.
CCOC(=O)c1c(NC(=O)c2cccs2)sc(C)c1CC,-9%,-2%,-10%,-9%,-3%,13%
Cc1ccc(NC(=O)CSc2ncccc2C(=O)Oc2cccc([N+](=O)[O-])c2)cc1Cl,23µM*,?,11µM*,4.5µM*,?,-2%
C=CCn1c(SCC(=O)Nc2ccc(-c3nc4ccc(C)cc4s3)cc2)nnc1-c1ccccc1,?,2.4µM*,0.79µM*,?,0.5µM*,-3%
O=c1cc(-c2ccc(C(F)(F)F)cc2)oc2ccccc12,0%,.,.,.,.,.
CCC(C)Nc1nc(-c2ccc3c(c2)NC(=O)CO3)cs1 (stereo not drawn),11%,17µM*,2%,21%,?,0%
O=C(COC(=O)c1ccc(-c2nnc(-c3ccccc3)o2)cc1)c1ccccc1,?,4%,2.8µM*,0.56µM*,0.56µM*,2%
Cn1c(=O)n(C)c2cc(N3CCOCC3)c(NS(=O)(=O)c3ccc(Br)cc3)cc21,.,0%,13µM*,.,.,.
COc1cccc(/C=N/NC(=O)CSc2nnc(C)n2-c2ccccc2)c1O,-4%,17µM*,-25%,-9%,-3%,-4%
COc1ccc(-c2noc(-c3ccccc3C(=O)NCC3CCCO3)n2)cc1 (stereo not drawn),-9%,9.5µM*,.,1%,-1%,.
N/C(=N\OC(=O)C12CC3CC(CC(C3)C1)C2)c1ccncc1,8%,19µM*,.,-3%,-1%,.
CCN(CC)C(=O)Nc1cnc2ccccc2c1,7%,?,-4%,10%,?,0%
COC(=O)CN1C(=O)CSc2ccc(S(=O)(=O)N3CCOCC3)cc21,.,0%,.,.,.,.
CCc1ccc(CNC(=O)c2ccc(-n3c(C)cc4c3CCC(C)C4)cc2)cc1 (stereo not drawn),.,-6%,.,.,.,.
O=C(c1ccc(CS(=O)c2ccccc2Cl)o1)N1CCOCC1 (stereo not drawn),1%,-2%,.,2%,4%,.
O=C(CCCn1c(=O)c2cccn2c2cccnc21)NCc1ccccc1Br,.,-6%,.,.,.,.
COc1ccc(Nc2cc(C(=O)NCCCOC(C)C)c3ccccc3n2)c(OC)c1,-8%,?,.,1%,-3%,.

# Compound activity from PubChem.
